The values below come from PubChem BioAssay (NCATS).

Results filed as inconclusive are left out. A call without a number means that no potency is given here. Calls of active or inactive are those of the source. Calls follow the shape of the dose curve; as a rule, active = well fitted inhibition curve with a large enough effect; inconclusive = small, poorly fitted or top-dose-only effect, or effect the other way; inactive = flat fitted curve, though single readings scatter.

Chain of ATP-dependent 6-phosphofructokinase (Trypanosoma brucei brucei) (O15648 whole entry, looked up): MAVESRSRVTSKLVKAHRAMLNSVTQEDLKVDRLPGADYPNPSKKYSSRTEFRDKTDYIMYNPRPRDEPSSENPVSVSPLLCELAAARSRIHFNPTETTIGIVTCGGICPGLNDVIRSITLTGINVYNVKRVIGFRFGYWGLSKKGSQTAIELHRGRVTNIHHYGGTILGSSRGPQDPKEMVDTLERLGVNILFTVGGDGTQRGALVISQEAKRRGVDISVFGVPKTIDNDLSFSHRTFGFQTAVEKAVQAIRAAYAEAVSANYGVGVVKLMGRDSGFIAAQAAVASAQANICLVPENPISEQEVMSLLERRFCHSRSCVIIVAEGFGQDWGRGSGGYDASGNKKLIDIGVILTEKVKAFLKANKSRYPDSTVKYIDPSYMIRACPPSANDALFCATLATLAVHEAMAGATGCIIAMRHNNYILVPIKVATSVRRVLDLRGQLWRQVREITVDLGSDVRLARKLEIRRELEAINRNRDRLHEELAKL

This test addresses ATP-dependent 6-phosphofructokinase (Trypanosoma brucei brucei) (UniProt O15648). Put plainly: qHTS Assay to Find Inhibitors of T. brucei phosphofructokinase: hit validation (AID 492961).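 Also: luminescence reports ADP formed as PFK phosphorylates fructose-6-phosphate with ATP.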 The following applies: T. brucei PFK, ADP-Glo luminescence; series mostly up to 51.4 µM. An outline of the steps: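 Measures ADP output of PFK (1.25 nM) at 0.1 mM ATP, 0.5 mM F6P, pH 8.0 TEA buffer with 5 mM MgCl2. No-enzyme wells define full inhibition; uninhibited enzyme wells define zero.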
(In general: qHTS replaces the single test concentration by a dilution series.)
`CC(=O)Oc1ccccc1C(=O)Nc1ncc([N+](=O)[O-])s1`: the Potency entry is “inactive”.
On to `CCOc1cc(N)c(Cl)cc1C(=O)NCC1CN(Cc2ccc(F)cc2)CCO1` (stereo not given), for which the Potency result is “inactive”.
With `Cn1nnc2c(C(N)=O)ncn2c1=O` the entry was “inactive”; with `CN1CCN(c2c(F)cc3c(=O)c(C(=O)O)cn4c3c2OCN4C)CC1`, “inactive”.
Turning to `O=C(O)c1cc(=O)[nH]c(=O)[nH]1`, the Potency entry was “inactive”.
With `NCCCC(O)(P(=O)(O)O)P(=O)(O)O`, the Potency result is “inactive”.
With `NC(=O)c1cccnc1` the entry was “inactive”.
Next, `COc1cc2c(Nc3ccc(Br)cc3F)ncnc2cc1OCC1CCN(C)CC1`: “inactive”; `COc1cnc(NS(=O)(=O)c2ccc(N)cc2)nc1`: “inactive”; `Oc1c(Cl)cc(Cl)c2cccnc12`: “inactive”.
Turning to `CCCCCCNC(=O)n1cc(F)c(=O)[nH]c1=O`, the Potency entry is “inactive”.
As for `CC(N)C12CC3CC(CC(C3)C1)C2` (stereo not given), the Potency result is “inactive”.
With `CN(Cc1cc(Br)cc(Br)c1N)C1CCCCC1` the entry was “inactive”; with `CCOC(=O)c1ccc(C#Cc2ccc3c(c2)C(C)(C)CCS3)nc1`, “inactive”.
Next, `C1CCC(C(CC2CCCCN2)C2CCCCC2)CC1` (stereo not given): “inactive”; `CN1CCN(c2c(F)cc3c(=O)c(C(=O)O)cn(CCF)c3c2F)CC1`: “inactive”.
For `CC1=NN(c2ccccc2)C(=O)C1`, the Potency result is “inactive”.
With `CCOC(=O)[C@H](CCc1ccccc1)N[C@H]1CS[C@H](c2cccs2)CN(CC(=O)O)C1=O` the entry was “inactive”; with `CCn1cc(C(=O)O)c(=O)c2cc(F)c(N3CCN(C)CC3)cc21`, “inactive”.
Next, `O=NN(CCCl)C(=O)NC1CCCCC1`: “inactive”.
Next, `Cc1cccc(N(C)C(=S)Oc2ccc3ccccc3c2)c1`: “inactive”.
For the compound `COc1cc(NS(=O)(=O)c2ccc(N)cc2)nc(OC)n1`, the Potency entry is “inactive”.
As for `O=C(O)c1cn(C2CC2)c2cc(N3CCNCC3)c(F)cc2c1=O`, the Potency entry is “inactive”.
Next, `CCC(C)(C)c1ccc(CC(C)CN2C[C@@H](C)O[C@@H](C)C2)cc1` (stereo not given in full): “inactive”; `C[C@]12C=CC(=O)C=C1CC[C@@H]1[C@@H]2C(=O)C[C@@]2(C)[C@H]1CC[C@]2(O)C(=O)CO`: “inactive”; `CC[C@H](C)C(=O)O[C@H]1C[C@@H](C)C=C2C=C[C@H](C)[C@H](CC[C@@H]3C[C@@H](O)CC(=O)O3)[C@H]21`: “inactive”.
Next, `Cc1ccnc2c1NC(=O)c1cccnc1N2C1CC1`: “inactive”; `O=C(O)CCn1c2c(c3ccccc31)C[C@H](NS(=O)(=O)c1ccc(F)cc1)CC2`: “inactive”.
Next, `NC(=O)N1c2ccccc2CC(=O)c2ccccc21`: “inactive”; `NC(N)=NC(N)=NCCc1ccccc1`: “inactive”.
